# Screens as filed in PubChem.
# Hits are enriched below; roughly 3.2% of the tested compounds scored in any of these assays.
# GSIS activator: GLuc luminescence reporter in INS-1E cells, primary screen for activators of glucose-dependent secretion of insulin | 370,000 tested, 0.61% active | activation, % at 16.6 µM | INS-1E GLuc reporter insulin secretion, 2-3 h;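 active = lowest replicate activation of at least 40%, so every replicate reaches that level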;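 also: 0% = median of neutral control wells and 100% = median of IBMX positive control wells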
# Ecoli rRNA inh: inhibitors of bacterial rRNA selective over humanized ribosomes | E. coli WT GFP vs humanized-ribosome RFP mutants, fluorescence, 24 h; active compounds read low; DMSO median 0, no signal -100 | GFP signal change (wild-type ribosome), % (test concentration not listed) | 350,000 tested, 1.6% active | AID 720706;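 active = significant combined selectivity score with lowered wild-type GFP, culture density cut under 30%, mutant RFP and density less affected; inactive = any of these conditions unmet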
# DENV2 CPE: inhibitors of DENV2 cytopathic effect | DENV2-infected cells, cytopathic effect rescue, plate reader | CPE inhibition, % at 9.99 µM | 350,000 tested, 1.7% active | AID 651640; in the data active = CPE inhibition above about 20%, passing the limit was not always enough; inconclusive = no clear call, values can overlap the other calls; tested in BHK-21 cells;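 also: 0% = median of neutral control wells and 100% = median of positive control wells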
# ERAP1 inh: blocks human ERAP1 aminopeptidase activity; recombinant ERAP1, Leu-AMC fluorescence, 60 min; inhibition, % at 10.7 µM; 340,000 tested, 0.15% active; AID 652197;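 active = mean replicate inhibition of at least 30%, or all replicates individually reaching that 30% level; inactive = mean below 30% and not every replicate reaching it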;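 also: 0% = neutral control wells and 100% = L-leucinethiol positive control wells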
# Target sequence (Q9NZ08 whole entry, looked up): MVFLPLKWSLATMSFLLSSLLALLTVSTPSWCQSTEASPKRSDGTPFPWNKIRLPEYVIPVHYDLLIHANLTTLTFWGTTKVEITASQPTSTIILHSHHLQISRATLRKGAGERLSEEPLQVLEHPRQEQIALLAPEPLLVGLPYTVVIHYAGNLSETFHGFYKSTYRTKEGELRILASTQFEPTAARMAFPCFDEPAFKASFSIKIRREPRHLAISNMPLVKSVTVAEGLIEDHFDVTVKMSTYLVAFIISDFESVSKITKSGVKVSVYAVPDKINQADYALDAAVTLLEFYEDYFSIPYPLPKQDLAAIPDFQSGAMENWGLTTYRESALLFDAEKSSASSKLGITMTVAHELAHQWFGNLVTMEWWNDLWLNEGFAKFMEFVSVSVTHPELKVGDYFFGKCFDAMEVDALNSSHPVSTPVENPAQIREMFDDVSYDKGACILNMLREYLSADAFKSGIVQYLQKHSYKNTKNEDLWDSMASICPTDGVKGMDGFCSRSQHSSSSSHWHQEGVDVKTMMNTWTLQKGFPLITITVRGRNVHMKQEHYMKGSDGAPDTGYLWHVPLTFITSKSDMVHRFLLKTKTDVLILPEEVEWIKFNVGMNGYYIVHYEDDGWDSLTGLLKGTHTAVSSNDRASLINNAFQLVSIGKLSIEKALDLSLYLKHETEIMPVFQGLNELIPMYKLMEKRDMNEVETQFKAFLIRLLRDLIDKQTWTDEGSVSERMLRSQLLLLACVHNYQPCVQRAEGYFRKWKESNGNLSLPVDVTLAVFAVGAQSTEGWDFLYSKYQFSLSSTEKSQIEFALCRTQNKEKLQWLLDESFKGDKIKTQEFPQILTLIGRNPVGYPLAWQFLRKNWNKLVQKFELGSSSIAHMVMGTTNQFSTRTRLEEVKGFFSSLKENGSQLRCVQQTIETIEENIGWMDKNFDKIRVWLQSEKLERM
# PGC1a acetyl inh: modulators of PGC1a acetylation | U2OS PGC1a acetylation, AlphaScreen anti-acetyl-lysine; with virally co-expressed GCN5 acetyltransferase | inhibition, % at 15.6 µM | 350,000 tested, 0.17% active | AID 651687;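 active = every replicate shows inhibition of at least 40%; inconclusive = mean inhibition at least 40% but some replicate below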;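 also: 0% = neutral control wells and 100% = positive control wells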
# CaV13 ICDI inh: Disruptors of the CACNA1D IQ motif to Ca2+-dependent inactivation inhibitor domain association, primary screening, Förster resonance energy transfer in intact living …; HEK cells, CFP/YFP FRET ICDI-IQ, plate reader, 10 min; percent FRET-ratio fall versus neutral wells; inhibition, % at 12.3 µM; 340,000 tested, 0.098% active;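 active = mean replicate inhibition of at least 30% and at least 1% of replicates passing that level; inconclusive = only one of the two criteria is met; inactive = neither criterion is met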;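 also: 0% = median of the neutral control wells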
# * marks the source's active call; other numbers are inactive results; ? = inconclusive; . = no result shown.
SMILES,GSIS activator,Ecoli rRNA inh,DENV2 CPE,ERAP1 inh,PGC1a acetyl inh,CaV13 ICDI inh
OCCN(Cc1ccccc1)Cc1ccccc1O,11,5,-2,-2,-4,3
C[C@H]1CN([C@@H](C)CO)S(=O)(=O)c2ccc(C#Cc3ccccc3)cc2O[C@@H]1CN(C)C(=O)CN(C)C,48*,-1,18,0,-23,.
COC(=O)C1=C(C)NC(C)=C(C(=O)OC)C1C(=O)OCC(=O)N1c2ccccc2CC1C (stereo not given),-11,-12*,-4,48*,0,-6
CC(C)NC(=O)Nc1ccc2c(c1)C(=O)N(C)C[C@H](C)[C@@H](CN(C)C(=O)OC(C)(C)C)O2,10,-1,.,.,.,.
COc1ccc(CC(=O)OCC(=O)Nc2ccc3[nH]c(=O)[nH]c3c2)cc1OC,.,6,-1,3,1,-12
CO[C@H]1CN(C)C(=O)c2cc(NC(=O)c3ccccc3)ccc2OC[C@@H](C)NC[C@@H]1C,2,-4,?,2,-16,.
C/C=C/c1ccc([C@H]2[C@@H](C#N)N(C(=O)NC3CCCCC3)[C@H]2CO)cc1,-21,2,7,7,-17,.
Cc1noc(C)c1NC(=O)Nc1cccc2c1O[C@H](CN(C)Cc1ccc(-c3ccccc3)cc1)[C@H](C)CN([C@H](C)CO)C2=O,-30,-4,?,-2,4,.
O=C(C[C@@H]1CC[C@H](NC(=O)C2CCOCC2)[C@H](CO)O1)Nc1ccc(-c2ccccc2)cc1,-13,-1,?,1,-10,.
Cc1ccc(CNC(=O)c2ccc(N(C)S(=O)(=O)c3ccccc3)cc2)cc1,-14,-33*,-5,0,-6,-4
CN(C)C(=O)C[C@@H]1C=C[C@@H](NC(=O)C2CC2)[C@@H](CO)O1,11,0,-6,0,18,.
O=C(Cn1cccn1)N1CCCC(Nc2ccc(F)c(F)c2)C1 (stereo not given),1,5,27*,0,-4,-3
COc1ccc(/C=N/NC(=O)c2ccccc2Cl)cc1CSc1nc2ccccc2s1,.,.,.,.,-5,-5
C[C@H](CO)N1C[C@H](C)[C@@H](CN(C)Cc2ccc(C(F)(F)F)cc2)Oc2ccc(NC(=O)Nc3cccc4ccccc34)cc2C1=O,6,3,-11,2,-3,.
CC(C)(C)OC(=O)NOCC(=O)N(Cc1ccccc1)CC(O)COc1ccccc1 (stereo not given),.,-18*,?,0,13,-11
O=C(C[C@@H]1CC[C@H]2[C@@H](COC[C@@H](O)CN2C(=O)c2cccnc2)O1)NCc1ccc(-c2ccccc2)cc1,4,3,27*,0,-2,.
O=C(CSc1nccn(-c2ccc(F)c(Cl)c2)c1=O)NC1CCCC1,24,8,22*,2,.,-6
C[C@@H]1CN([C@@H](C)CO)C(=O)Cc2cc(NC(=O)CCN3CCOCC3)ccc2O[C@H]1CN(C)S(=O)(=O)c1cn(C)cn1,6,5,6,0,6,.
Nn1cnc2c(c1=O)C1(CCCCC1)Cc1ccccc1-2,2,.,.,.,.,-19
COc1ccc(NC(=O)Nc2ccc3c(c2)C(=O)N([C@H](C)CO)C[C@@H](C)[C@H](CN(C)Cc2ccc4c(c2)OCO4)OCCCC[C@@H](C)O3)cc1,-30,7,24*,2,-3,.
O=C1C(=O)c2ccccc2C(O)=C1c1cccc([N+](=O)[O-])c1,-31,-24*,3,4,21,5
Cc1cc(C)cc(NC(=O)Nc2ccc3c(c2)C(=O)N(C)[C@@H]2CC[C@H](CC(=O)O)O[C@H]2CO3)c1,-5,-1,1,.,2,.
Cc1ccccc1CN1[C@@H](Cc2ccccc2)COCCS1(=O)=O,-12,.,.,.,-9,-6
C[C@@H]1CCCCO[C@@H](CN(C)Cc2ccc(C(=O)O)cc2)[C@@H](C)CN([C@@H](C)CO)C(=O)c2cc(NC(=O)Cc3ccccc3)ccc2O1,2,6,9,-2,-1,.
C[C@H](CO)N1C[C@H](C)[C@H](CN(C)Cc2ccc(C(F)(F)F)cc2)Oc2ccc(NC(=O)Nc3ccc(C(F)(F)F)cc3)cc2CC1=O,3,4,63*,1,1,.
SMILES,GSIS activator,Ecoli rRNA inh,DENV2 CPE,ERAP1 inh,PGC1a acetyl inh,CaV13 ICDI inh
C[C@H]1CN([C@@H](C)CO)C(=O)CCCn2cc(nn2)CO[C@@H]1CN(C)C(=O)Nc1ccc(C(C)(C)C)cc1,-9,6,14,-1,-5,-6
CC(=O)c1cccc(NC(=O)COC(=O)c2ccc(S(C)(=O)=O)c([N+](=O)[O-])c2)c1,48*,28,-9,-2,-28,-5
O=C(C[C@@H]1C[C@@H]2c3cc(NC(=O)Nc4ccccc4F)ccc3O[C@@H]2[C@H](CO)O1)NC1CCCC1,26,-4,49*,-4,-8,.
C/C=C/c1ccc2c(c1)[C@H]1[C@H](CCN1C(=O)c1ccc3c(c1)OCO3)[C@H](CO)N2,-3,-6,-10,-1,.,.
Clc1ccc(/C=C\c2nccc3c2[nH]c2ccccc23)cc1,5,-25*,-3,0,.,-8
Cn1ccc(=O)c2cc([N+](=O)[O-])ccc21,-5,-26*,-2,3,.,-6
Fc1ccc(F)c(C2=NNC(=Nc3ccccc3F)SC2)c1,0,3,86*,-3,-2,-5
N#Cc1nccnc1S(=O)(=O)c1cccs1,134*,-54,10,.,.,-3
COc1ccc(NC(=O)Nc2ccc3c(c2)C(=O)N([C@@H](C)CO)C[C@H](C)[C@@H](CN(C)S(=O)(=O)c2ccc(F)cc2)OCCCC[C@H](C)O3)cc1,6,3,11,4,-18,.
CC(C)C[C@@H]1CC2=C(C(=O)OC(C)(C)O2)[C@H](CCc2ccccc2)O1,37,15,29*,-6,.,-5
O=C(c1cccs1)c1sccc1Cc1ccccc1,.,-16*,-3,2,-8,-6
CC[N+](CC)(CC)CCCCOc1ccc2c(c1)C(=O)c1cc(OCCCC[N+](CC)(CC)CC)ccc1-2,17,-54*,3,17,-5,14
C[C@H]1CCCCO[C@H](CN(C)Cc2ccc3c(c2)OCO3)[C@@H](C)CN([C@@H](C)CO)C(=O)c2cc(NC(=O)Nc3ccc(C(F)(F)F)cc3)ccc2O1,9,-3,-33,-1,79*,.
O=C(c1ccccc1)N1CC2(C1)[C@H](c1ccccc1)[C@@H](CO)N2C(=O)CC1CC1,11,1,26*,0,-1,.
CO[C@H]1CN(C)C(=O)c2cc(NC(=O)c3cccc(F)c3)ccc2OC[C@H](C)NC[C@H]1C,3,3,5,-5,-10,.
COc1ccc2c3c(n(C)c2c1)[C@H](CO)N(C(=O)c1ccc(F)cc1)CC31CCN(CC2CCOCC2)CC1,-2,0,-10,-2,.,.
COc1ccc(F)cc1C(=O)C1CCCN(Cc2cn(C)c3ccccc23)C1 (stereo not given),1,-31*,-6,4,-9,-11
